# Laboratory results as given in PubChem BioAssay AID651710 (Broad Institute, 2012).
# Out of some 360,000 compounds screened, about 1,600 (0.44%) were called active. The sample holds actives, similar compounds and a random draw of the others, so the mix is not that of the screen. A number with no mark means an inactive call.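 The calls were made as follows: active = every replicate showing at least 50% inhibition; inconclusive = mean inhibition at least 50% but not in every replicate; inactive = the rest.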
# Molecular target: DNA repair protein RAD52 homolog (Homo sapiens) (UniProt P43351)
# Test: blockers of RAD52 strand annealing activity – biochemical, FRET, single point, set 2, primary screen (AID 651710)
# Conditions: recombinant RAD52 DNA annealing, FRET fluorescence; at 18.7 µM; active compounds read high
# Chain of DNA repair protein RAD52 homolog (Homo sapiens) (P43351 whole entry, looked up): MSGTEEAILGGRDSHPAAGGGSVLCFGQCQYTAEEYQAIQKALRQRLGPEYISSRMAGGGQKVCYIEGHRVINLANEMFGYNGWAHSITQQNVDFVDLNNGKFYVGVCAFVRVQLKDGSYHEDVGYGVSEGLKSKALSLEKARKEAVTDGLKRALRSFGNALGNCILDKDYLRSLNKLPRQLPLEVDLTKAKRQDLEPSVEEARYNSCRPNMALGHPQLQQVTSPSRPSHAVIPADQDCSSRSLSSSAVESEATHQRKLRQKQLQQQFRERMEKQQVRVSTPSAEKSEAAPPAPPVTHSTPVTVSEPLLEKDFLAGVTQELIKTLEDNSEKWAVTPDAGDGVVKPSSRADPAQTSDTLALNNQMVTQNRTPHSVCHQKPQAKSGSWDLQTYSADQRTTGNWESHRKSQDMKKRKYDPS
row,SMILES,inhibition
1,Cc1ccc(C(=O)N/C(=C/c2ccc(-c3cccc([N+](=O)[O-])c3)o2)C(=O)NCCCN(C)C)cc1,65.9% (active)
2,CCN1CCCC1CNC(=O)c1ccc2c(c1)NC(=O)/C(=C\c1ccccc1F)S2 (configuration not stated),87.1% (active)
3,CN(C)C(=O)c1cccc(-c2ccccc2[C@@H]2[C@@H](CO)N(C(=O)C3CCCCC3)[C@H]2C#N)c1,6.38%
4,O=C(C[C@H]1CC[C@H](NC(=O)c2ccc(F)cc2)[C@@H](CO)O1)NCCc1ccncc1,2.72%
5,CO[C@H]1CN(C)C(=O)c2ccc(NC(=O)Nc3ccccc3)cc2OC[C@@H](C)N(C(=O)CC2CC2)C[C@@H]1C,7.81%
6,CC(=O)Nc1ccc(CNc2nc(NCCN(C)C)nc3cc(-c4ccccc4)sc23)cc1,98.5% (active)
7,O=C(NCCc1ccccn1)c1cc(-c2ccc(Cl)cc2)nc2ccccc12,-15.9%
8,CC=Cc1ccc2n(c1=O)C[C@@H]1[C@@H](CO)[C@H](C(=O)NCCC)[C@H]2N1C(=O)C1CC1 (mixture of isomers),6.42%
9,O=C1CN(S(=O)(=O)c2ccccc2)C[C@H]2[C@H](c3ccc(C4=CCCC4)cc3)[C@@H](CO)N12,-19.1%
10,O=C(Cc1ccccn1)N[C@H]1CC[C@@H](CC(=O)N2CCCCC2)O[C@@H]1CO,-3.74%
11,C[C@H](CO)N1C[C@H](C)[C@@H](CN(C)Cc2ccc(-c3ccccc3)cc2)Oc2ccc(NC(=O)CCCN(C)C)cc2CC1=O,94% (active)
12,Cc1noc(C)c1NC(=O)Nc1cccc2c1O[C@@H](CN(C)C(=O)Nc1ccc(C(F)(F)F)cc1)[C@@H](C)CN([C@@H](C)CO)C2=O,-2.22%
13,C/C=C/c1ccc(C2[C@H]3CNC[C@@H]2N3Cc2cccc(F)c2)cc1 (some centres not stated),16.5%
14,CC(=O)Nc1cc(-c2cccc(CO)c2)cn2c(-c3cccc(C(F)(F)F)c3)cnc12,-17.3%
15,CCOCCCNC(=S)Nc1ccc2nc(N3CCN(CC)CC3)cc(C)c2c1,61% (active)
16,CN(C)C(=O)C[C@@H]1C[C@@H]2c3cc(NC(=O)C4CCOCC4)ccc3O[C@@H]2[C@@H](CO)O1,-0.675%
17,COc1ccccc1C(=O)N1O[C@]23C=C[C@]14C[C@@H](O)CC[C@]4(C)C2CC[C@]1(C)[C@@H]([C@H](C)/C=C/[C@H](C)C(C)C)CC[C@H]13 (some centres not stated),-15.6%
18,CO[C@@H]1CN(C)C(=O)c2ccc(NC(C)=O)cc2OC[C@@H](C)N(Cc2ccc(-c3ccccn3)cc2)C[C@H]1C,20.8%
19,Cc1cccc(C(=O)OC(C)CN2CCN(C)CC2)c1 (configuration not stated),-5.75%
20,CO[C@@H]1CN(C)C(=O)c2ccc(NC(=O)C3CC3)cc2OC[C@@H](C)N(Cc2ccncc2)C[C@@H]1C,17%
21,CCCNC(=O)N(C)C[C@H]1Oc2cc(C#CC(C)(C)O)ccc2S(=O)(=O)N([C@H](C)CO)C[C@@H]1C,-3.15%
22,COc1ccc(-c2ccc([C@@H]3[C@@H](CO)N4CCCCN(C(=O)NC(C)C)C[C@H]34)cc2)cc1,0.301%
23,COCCNc1nc(Nc2ccccc2Cl)c2sc(-c3ccccc3)cc2n1,-21.9%

row,SMILES,inhibition
1,CN1CCN(c2nc(Nc3ccc(O)cc3)nc3ccccc23)CC1,72.4% (active)
2,Cc1noc(C)c1S(=O)(=O)N(C)C[C@H]1Oc2ccc(NC(=O)CCN3CCOCC3)cc2CC(=O)N([C@H](C)CO)C[C@H]1C,-2.41%
3,C[C@@H]1CN([C@@H](C)CO)S(=O)(=O)c2ccc(/C=C/c3ccccc3)cc2O[C@H]1CN(C)C(=O)C1CC1,14.6%
4,COCC(=O)N1CC(=O)N2[C@H](C1)[C@H](c1ccc(C#CC3CCCCC3)cc1)[C@@H]2CO,6.1%
5,CC=Cc1ccc2n(c1=O)C[C@@H]1[C@@H](CO)[C@H](C(=O)NCCCN3CCOCC3)[C@H]2N1Cc1cocn1 (mixture of isomers),-8.14%
6,COc1ccc(NC(=O)Nc2ccc3c(c2)[C@@H]2C[C@H](CC(=O)N4CCCCC4)O[C@H](CO)[C@@H]2O3)cc1,-6.62%
7,CC1CN(c2nc(Nc3ccccc3)nc(N)c2[N+](=O)[O-])CC(C)O1 (configuration not stated),-8.87%
8,O=C(C[C@H]1CC[C@@H](NC(=O)c2ccc(F)cc2)[C@@H](CO)O1)NCc1ccncn1,-0.457%
9,Oc1ccc(N=Cc2sc3ccccc3c2Cl)cc1,55.8% (active)
10,COc1cccc(CNc2nc(NCc3ccccc3OC)nc3ccsc23)c1,-11.5%
11,CO[C@@H]1CN(C)C(=O)c2ccc(NC(=O)Nc3ccccc3)cc2OC[C@@H](C)N(C(=O)CN(C)C)C[C@H]1C,5.57%
12,COc1ccc2c3c([nH]c2c1)[C@H](CO)N(C(=O)c1ccncc1)CC31CCN(C(=O)c2ccncc2)CC1,2.16%
13,O=C(C1CCCCC1)N1CC(=O)N2[C@H](CO)[C@@H](c3ccc(-c4ccccc4F)cc3)[C@@H]2C1,-8.61%
14,CN(C)CCNC(=O)c1ccc(-c2cn3c(-c4ccc(Oc5ccccc5)cc4)cnc3cn2)cc1,85.7% (active)
15,CN1C(=O)CN2CCc3ccccc3C2c2cc(Cl)ccc21 (configuration not stated),-6.27%
16,O=C1CCC(C(=O)OCC(=O)Nc2ccc(OC(F)F)cc2)=NN1,54.8% (active)
17,O=C(N[C@H]1CC[C@@H](CCNS(=O)(=O)c2ccccc2)O[C@@H]1CO)c1cnccn1,-13.2%
18,C[C@H](CO)N1C[C@H](C)[C@H](CN(C)C)Oc2ccc(NC(=O)Nc3ccc(F)cc3)cc2CC1=O,-3.53%
19,CCCCCCCCCCOC(=O)Cn1c(COc2ccc(C)cc2)[n+](C)c2ccccc21,79.8% (active)
20,O=C(C1CCCC1)N1CCCCN2[C@@H](CO)[C@H](c3ccc(-c4cccc(F)c4)cc3)[C@@H]2C1,44.8%
21,O=C1Nc2cc(C(=O)N3CCC(N4CCCCC4)CC3)ccc2S/C1=C\c1ccccc1,39.6%
22,Cc1ccc2nc(CN(C)C(=O)[C@@H](Cc3ccccc3)NC(=O)[C@H]3O[C@@H](n4ccc(=O)[nH]c4=O)[C@H](O)[C@@H]3O)[nH]c2c1,5.6%
23,CO[C@@H]1CN(C)C(=O)c2cc(NC(=O)NC(C)C)ccc2OC[C@@H](C)N(CC2CC2)C[C@@H]1C,-2.47%

row,SMILES,inhibition
1,COCC(=O)NC[C@@H]1[C@@H](c2ccc(C3=CCCC3)cc2)[C@@H](CO)N1C(C)=O,2.17%
2,NC(N)=Nc1nc(-c2ccccc2)c2cc(Cl)ccc2n1,84.7% (active)
3,COCC(=O)Nc1ccc2c(c1)OC[C@H](C)NC[C@H](C)[C@H](OC)CN(C)C2=O,-2.26%
4,Cc1cccc(NC(=S)NCc2ccc3[nH]c4c(c3c2)CCCC4)c1,-21.7%
5,CCN(C[C@@H]1[C@H](c2ccccc2)[C@@H](CO)N1CC1CC1)C(=O)c1ccccn1,-2.51%
6,Cc1noc(C)c1S(=O)(=O)Nc1cccc2c1O[C@@H](CN(C)S(=O)(=O)c1cn(C)cn1)[C@@H](C)CN([C@H](C)CO)C2=O,-26.9%
7,Cc1cccc(-c2nc3ccc(C(=O)NCCN4CCN(C)CC4)cc3nc2-c2cccc(C)c2)c1,68% (active)
8,CCCC1=Nc2cc(C(=O)NCCN3CCCC3)ccc2Sc2ccccc21,34%
9,COc1cccc(-c2cnc3c(c2)C(=O)N([C@@H](C)CO)C[C@@H](C)[C@H](CN(C)C(=O)CN(C)C)O3)c1,18.6%
10,CN(C)CC(=O)Nc1ccc2c(c1)[C@H]1C[C@@H](CC(=O)NCc3ccc(-c4ccccc4)cc3)O[C@H](CO)[C@H]1O2,60.2% (active)
11,COCCOC(=O)N1C(=O)[C@@]2(c3cc(C#CCNC(N)=O)ccc31)[C@H](C(=O)N1CCN(c3ncccn3)CC1)[C@H]1C(=O)O[C@H](c3ccccc3)[C@H](c3ccccc3)N1[C@@H]2c1ccccc1OCCO,31.5%
12,O=C(Nc1ccccc1)N[C@H]1CC[C@H](CCNC(=O)c2ccccc2F)O[C@H]1CO,-10.3%
13,C[C@H]1CN([C@@H](C)CO)C(=O)c2cccc(NS(=O)(=O)c3cn(C)cn3)c2O[C@H]1CN(C)C(=O)Nc1ccc2c(c1)OCO2,-13.3%
14,C#Cc1cc(N2CCN(C(=O)c3ccoc3)CC2)n2nc(-c3cccc(Cl)c3)cc2n1,10.8%
15,C[C@@H]1CN([C@H](C)CO)C(=O)c2cccc(NC(=O)C3CCOCC3)c2O[C@H]1CN(C)S(=O)(=O)c1ccc(Cl)cc1,-3.65%
16,COc1ccccc1S(=O)(=O)N(C)C[C@H]1Oc2cc(C#CCC3CCCC3)ccc2S(=O)(=O)N([C@@H](C)CO)C[C@H]1C,9.21%
17,O=S(=O)(c1ccccc1)N1CCCCN2[C@H](C1)[C@H](c1ccc(-c3ccccc3)cc1)[C@@H]2CO,-26.6%
18,O=C([C@@H]1[C@@H](CO)[C@@H]2Cn3c(ccc(-c4ccccc4)c3=O)[C@H]1N2CCC(F)(F)F)N1CCCCC1,9.81%
19,COc1ccccc1C#Cc1ccc([C@H]2[C@H](CO)N3CCCCN(C(=O)C4CCC4)C[C@@H]23)cc1,-21.5%
20,O=C(C[C@H]1C=C[C@@H](NC(=O)C2CC2)[C@H](CO)O1)NCC1CC1,2.9%
21,C[C@@H]1CCCCO[C@H](CN(C)S(=O)(=O)c2cccs2)[C@H](C)CN([C@@H](C)CO)C(=O)c2cc(NS(=O)(=O)c3cccs3)ccc2O1,-2.6%
